± gives the standard deviation of the averaged measurements. Whole data set: some 1,900 compounds, median “CD40L-induced NF-kB luciferase activity, plate-corrected, relative to DMSO (0) and IKK inhibitor VII (-100) controls” near 0.032, cut for the lowest 2% near -26. What follows is part of a selection rich in the lowest values, with near analogues and random picks from the rest.
Each molecule was assayed on BL2-NFkB-Luc (assay: CD40L-induced NF-kB luciferase activity, plate-corrected, relative to DMSO (0) and IKK inhibitor VII (-100) controls (% normalized activity); higher = more NF-kB reporter activity (less inhibition)). Conditions: 9.4 µM; stimulus: tCD40L 64 ng/ml; 4.5 h.
Experimental: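 BL2 B cells with a stable NF-kB response-element luciferase reporter (BL2-NFkB-Luc), 384-well. Cells were pre-incubated with compound at 9.4 uM for 1 h at 37 C, then stimulated with 64 ng/ml trimerized CD40L for 4.5 h; luciferase was read with Steady-Glo. Signal was normalised per plate in Genedata (median DMSO neutral control = 0, median IKK inhibitor VII at 50 uM = -100) with Assay Median plate-pattern correction; duplicate plates.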
In the case of `C[C@H]1OC[C@@H](C[N+](C)(C)C)O1`, the “CD40L-induced NF-kB luciferase activity” value is reported as -0.99 ± 1.9. With `c1ccc2c(c1)[nH]c1cnccc12` the “CD40L-induced NF-kB luciferase activity” value was -5 ± 7.4. `CCCC[N+]1(C)[C@@H]2CC(OC(=O)[C@H](CO)c3ccccc3)C[C@H]1[C@@H]1O[C@@H]12` (stereo partly drawn) was tested, and the “CD40L-induced NF-kB luciferase activity” value was -0.479 ± 2.2. In the case of `CC(C)(C)NCC(O)c1cc(Cl)c(N)c(Cl)c1` (stereo not drawn), the “CD40L-induced NF-kB luciferase activity” value is reported as -3.51 ± 17. `O=C1C=Cc2ccccc2C1=O` was tested, and the “CD40L-induced NF-kB luciferase activity” value was 4.88 ± 5.5. With `CCCC(=O)OCC[N+](C)(C)C` the “CD40L-induced NF-kB luciferase activity” value was -5.48 ± 4.7. With `O=C1CSC2N1CCNC21CCCCC1` (stereo not drawn) the “CD40L-induced NF-kB luciferase activity” value was -1.57 ± 5.5. `C[C@@H]1O[C@@H](O[C@H]2C[C@@H](O)[C@]3(CO)[C@H]4[C@H](O)C[C@]5(C)[C@@H](C6=CC(=O)OC6)CC[C@]5(O)[C@@H]4CC[C@]3(O)C2)[C@H](O)[C@H](O)[C@H]1O` was tested, and the “CD40L-induced NF-kB luciferase activity” value was -78.94 ± 0.33. With `C[C@]12CCC(=O)C=C1CCC1C2CC[C@@]2(C)C1CC[C@@]2(O)CC#N` (stereo partly drawn) the “CD40L-induced NF-kB luciferase activity” value was -0.607 ± 3.7. `Cc1ccc2c(c1)C1CN(C)CCC1N2C(=O)Nc1cccc(Cl)c1` (stereo not drawn) was tested, and the “CD40L-induced NF-kB luciferase activity” value was -6.16 ± 2.1. `CCC1(c2ccccc2)C(=O)N(COC)C(=O)N(COC)C1=O` was tested, and the “CD40L-induced NF-kB luciferase activity” value was -30.1 ± 1.2. `O=C1C(=O)c2ccccc2-c2ccccc21` was tested, and the “CD40L-induced NF-kB luciferase activity” value was -94.61 ± 0.41. `CN1[C@@H]2CC[C@H]1CC(OC(=O)C1C=Nc3ccccc31)C2` (stereo partly drawn) was tested, and the “CD40L-induced NF-kB luciferase activity” value was -2.21 ± 6.7. With `COc1cc([C@@H]2c3cc4c(cc3[C@H](O)[C@H]3COC(=O)[C@H]23)OCO4)cc(OC)c1OC` the “CD40L-induced NF-kB luciferase activity” value was -50.7 ± 3. `CC(C)C[C@H](NC(=O)[C@@H]1CCCN1C(=O)[C@@H](N)Cc1ccc(O)cc1)C(=O)NCC(N)=O` was tested, and the “CD40L-induced NF-kB luciferase activity” value was -28.7 ± 4.1. In the case of `COc1ccc(CN2CC3CC(C2)c2cccc(=O)n2C3)cc1OC` (stereo not drawn), the “CD40L-induced NF-kB luciferase activity” value is reported as -5.62 ± 3.4. With `c1ccc2c3c([nH]c2c1)CNCC3` the “CD40L-induced NF-kB luciferase activity” value was -0.0865 ± 4.1. In the case of `CC12CN3CC(C)(CN(C1)C3c1cccs1)C2O` (stereo not drawn), the “CD40L-induced NF-kB luciferase activity” value is reported as -2.02 ± 2.9. With `COc1ccc(CCN2CCC(Nc3nc4ccccc4n3Cc3ccc(F)cc3)CC2)cc1` the “CD40L-induced NF-kB luciferase activity” value was -4.18 ± 3.9. `C[C@@H]1O[C@@H](O[C@H]2C[C@@H](O)[C@]3(CO)[C@H]4[C@H](O)C[C@]5(C)[C@@H](C6COC(=O)C6)CC[C@]5(O)[C@@H]4CC[C@]3(O)C2)[C@H](O)[C@H](O)[C@H]1O` (stereo partly drawn) was tested, and the “CD40L-induced NF-kB luciferase activity” value was 2.54 ± 3.8. With `CC12CC[C@H]3[C@@H](CCC4(O)C[C@H](O)CCC34C=NNC(=O)Cc3ccccc3)C1(O)CCC2C1=CC(=O)OC1` (stereo partly drawn) the “CD40L-induced NF-kB luciferase activity” value was -1.26 ± 0.48. `CC(C)C[C@H]1C(=O)N2CCC[C@H]2[C@]2(O)O[C@](NC(=O)[C@@H]3C=C4c5cccc6[nH]c(Br)c(c56)CC4N(C)C3)(C(C)C)C(=O)N12` (stereo partly drawn) was tested, and the “CD40L-induced NF-kB luciferase activity” value was 3.22 ± 1.5. `COc1ccc(OCC(=O)N2c3ccc(C)cc3C3CN(C)CCC32)cc1` (stereo not drawn) was tested, and the “CD40L-induced NF-kB luciferase activity” value was 0.261 ± 0.6. `CN[C@H](C)[C@H](O)c1ccccc1` was tested, and the “CD40L-induced NF-kB luciferase activity” value was -2.12 ± 1.3. With `CN1C2CCC1CC(OC(=O)c1ccc(Cl)cc1)C2` (stereo not drawn) the “CD40L-induced NF-kB luciferase activity” value was -2.24 ± 2.5. `CC[C@H]1CN2CCc3cc(OC)c(OC)cc3[C@@H]2C[C@@H]1C[C@H]1NCCc2cc(OC)c(OC)cc21` was tested, and the “CD40L-induced NF-kB luciferase activity” value was -93.93 ± 0.21. For `CN(C)[C@@H]1C(=O)C(C(N)=O)C(=O)[C@@]2(O)C(=O)C3C(=O)c4c(O)cccc4[C@@](C)(O)[C@H]3[C@H](O)[C@@H]12` (stereo partly drawn), the “CD40L-induced NF-kB luciferase activity” value was 0.102 ± 0.97. In the case of `CCN(CC)C(=O)N[C@H]1C[C@@H]2c3cccc4[nH]cc(c34)C[C@H]2N(C)C1`, the “CD40L-induced NF-kB luciferase activity” value is reported as -15 ± 8.3.
